# The campaign covered roughly 5,500 compounds. About 2,000 (36%) were called active. About 18% were inconclusive and are not listed. This is one part of the list. A number with no mark means an inactive call. Rule as the data show it: active = normalized growth mostly below about 0.91 (no sharp cut-off); inconclusive = no clear call, values can overlap the other calls; inactive = mostly above about 0.92.
# Experiment: chemical genetic growth profiling, strain panel (AID 1159580);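 also: tested at 20 µM; growth read once vehicle control cultures reached saturation at 30 °C; 1 = growth at the plate median or of vehicle wells; lower values mean less growth of the strain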
# Settings: growth OD
structure (smiles),measurement,setting,value
C=C1CCC2C(CC2(C)C)C(=C)CC/C1=N\O (centres undefined),normalized growth,"S. cerevisiae deletion strains, locus YJL187C, strain SWE1, hits give low values",1.01
same,normalized growth,"S. cerevisiae deletion strains, locus YJR043C, strain POL32, hits give low values",0.905
same,normalized growth,"S. cerevisiae deletion strains, locus YJR075W, strain HOC1, hits give low values",0.894
same,normalized growth,"S. cerevisiae deletion strains, locus YKL009W, strain mrt4, hits give low values",0.879 (active)
same,normalized growth,"S. cerevisiae deletion strains, locus YKL068W, hits give low values",0.996
same,normalized growth,"S. cerevisiae deletion strains, locus YKL085W, strain MDH1 (second series), hits give low values",0.972
same,normalized growth,"S. cerevisiae deletion strains, locus YKL085W, strain MDH1, hits give low values",0.972
same,normalized growth,"S. cerevisiae deletion strains, locus YKL160W, strain elf1, hits give low values",1
same,normalized growth,"S. cerevisiae deletion strains, locus YKL190W, strain CNB1, hits give low values",1.01
same,normalized growth,"S. cerevisiae deletion strains, locus YKR001C, strain vps1, hits give low values",0.703 (active)
same,normalized growth,"S. cerevisiae deletion strains, locus YKR026C, strain gcn3, hits give low values",0.998
same,normalized growth,"S. cerevisiae deletion strains, locus YKR091W, strain srl3, hits give low values",0.995
same,normalized growth,"S. cerevisiae deletion strains, locus YLL001W, strain dnm1, hits give low values",1.01
same,normalized growth,"S. cerevisiae deletion strains, locus YLL026W, hits give low values",0.999
same,normalized growth,"S. cerevisiae deletion strains, locus YLL041C, strain sdh2, hits give low values",0.994
same,normalized growth,"S. cerevisiae deletion strains, locus YLR027C, strain aat2, hits give low values",1
same,normalized growth,"S. cerevisiae deletion strains, locus YLR039C, strain RIC1, hits give low values",0.441 (active)
same,normalized growth,"S. cerevisiae deletion strains, locus YLR058C, strain SHM2, hits give low values",1.01
same,normalized growth,"S. cerevisiae deletion strains, locus YLR102C, strain apc9, hits give low values",1.01
same,normalized growth,"S. cerevisiae deletion strains, locus YLR221C, strain rsa3, hits give low values",0.983
same,normalized growth,"S. cerevisiae deletion strains, locus YLR258W, strain gsy2, hits give low values",1.01
same,normalized growth,"S. cerevisiae deletion strains, locus YLR262C, strain YPT6 (second series), hits give low values",0.966
same,normalized growth,"S. cerevisiae deletion strains, locus YLR262C, strain YPT6, hits give low values",0.393 (active)
same,normalized growth,"S. cerevisiae deletion strains, locus YLR268W, strain sec22, hits give low values",0.936
same,normalized growth,"S. cerevisiae deletion strains, locus YLR320W, strain mms22, hits give low values",0.984
same,normalized growth,"S. cerevisiae deletion strains, locus YLR330W, strain CHS5, hits give low values",1.01
same,normalized growth,"S. cerevisiae deletion strains, locus YLR342W, strain FKS1 (second series), hits give low values",0.694 (active)
same,normalized growth,"S. cerevisiae deletion strains, locus YLR342W, strain FKS1, hits give low values",1.01
same,normalized growth,"S. cerevisiae deletion strains, locus YLR357W, strain rsc2, hits give low values",1.03
same,normalized growth,"S. cerevisiae deletion strains, locus YLR370C, strain arc18, hits give low values",0.996
same,normalized growth,"S. cerevisiae deletion strains, locus YLR371W, strain rom2, hits give low values",0.994
same,normalized growth,"S. cerevisiae deletion strains, locus YLR384C, strain iki3, hits give low values",0.992
same,normalized growth,"S. cerevisiae deletion strains, locus YLR418C, strain cdc73, hits give low values",0.847
same,normalized growth,"S. cerevisiae deletion strains, locus YML016C, strain PPZ1, hits give low values",0.999
same,normalized growth,"S. cerevisiae deletion strains, locus YML032C, strain rad52, hits give low values",0.89 (active)
same,normalized growth,"S. cerevisiae deletion strains, locus YML120C, strain ndi1, hits give low values",1.01
same,normalized growth,"S. cerevisiae deletion strains, locus YML124C, strain tub3, hits give low values",0.99
same,normalized growth,"S. cerevisiae deletion strains, locus YMR058W, strain fet3, hits give low values",1.01
same,normalized growth,"S. cerevisiae deletion strains, locus YMR078C, strain ctf18, hits give low values",0.978
same,normalized growth,"S. cerevisiae deletion strains, locus YMR125W, strain sto1, hits give low values",1.03
same,normalized growth,"S. cerevisiae deletion strains, locus YMR129W, hits give low values",1
same,normalized growth,"S. cerevisiae deletion strains, locus YMR205C, strain PFK2, hits give low values",0.992
same,normalized growth,"S. cerevisiae deletion strains, locus YMR223W, strain ubp8, hits give low values",0.906
same,normalized growth,"S. cerevisiae deletion strains, locus YMR231W, strain pep5, hits give low values",0.997
same,normalized growth,"S. cerevisiae deletion strains, locus YMR263W, strain SAP30, hits give low values",0.962
same,normalized growth,"S. cerevisiae deletion strains, locus YMR307W, strain GAS1, hits give low values",0.423 (active)
same,normalized growth,"S. cerevisiae deletion strains, locus YNL067W, strain RPL9B, hits give low values",0.942
same,normalized growth,"S. cerevisiae deletion strains, locus YNL071W, strain lat1, hits give low values",1
same,normalized growth,"S. cerevisiae deletion strains, locus YNL128W, strain TEP1, hits give low values",0.964
same,normalized growth,"S. cerevisiae deletion strains, locus YNL153C, strain GIM3, hits give low values",0.972
same,normalized growth,"S. cerevisiae deletion strains, locus YNL209W, strain ssb2, hits give low values",1
same,normalized growth,"S. cerevisiae deletion strains, locus YNL233W, strain BNI4, hits give low values",0.892
same,normalized growth,"S. cerevisiae deletion strains, locus YNL248C, strain rpa49, hits give low values",1
same,normalized growth,"S. cerevisiae deletion strains, locus YNL250W, strain rad50, hits give low values",0.991
same,normalized growth,"S. cerevisiae deletion strains, locus YNL271C, strain bni1, hits give low values",0.969
same,normalized growth,"S. cerevisiae deletion strains, locus YNL298W, strain CLA4, hits give low values",0.878 (active)
same,normalized growth,"S. cerevisiae deletion strains, locus YNL307C, strain MCK1, hits give low values",0.683 (active)
same,normalized growth,"S. cerevisiae deletion strains, locus YNL322C, strain KRE1 (second series), hits give low values",0.983
same,normalized growth,"S. cerevisiae deletion strains, locus YNL322C, strain KRE1, hits give low values",0.988
same,normalized growth,"S. cerevisiae deletion strains, locus YNR049C, strain mso1, hits give low values",0.997
same,normalized growth,"S. cerevisiae deletion strains, locus YNR052C, strain pop2, hits give low values",0.944
same,normalized growth,"S. cerevisiae deletion strains, locus YOL006C, strain TOP1, hits give low values",0.725
same,normalized growth,"S. cerevisiae deletion strains, locus YOL012C, strain htz1",1.35
same,normalized growth,"S. cerevisiae deletion strains, locus YOL147C, strain pex11, hits give low values",0.983
same,normalized growth,"S. cerevisiae deletion strains, locus YOR001W, strain rrp6, hits give low values",0.985
same,normalized growth,"S. cerevisiae deletion strains, locus YOR061W, strain CKA2, hits give low values",0.997
same,normalized growth,"S. cerevisiae deletion strains, locus YOR069W, strain VPS5, hits give low values",1.01
same,normalized growth,"S. cerevisiae deletion strains, locus YOR070C, strain gyp1, hits give low values",0.991
same,normalized growth,"S. cerevisiae deletion strains, locus YOR080W, strain dia2, hits give low values",1.01
same,normalized growth,"S. cerevisiae deletion strains, locus YOR083W, strain WHI5, hits give low values",0.989
same,normalized growth,"S. cerevisiae deletion strains, locus YOR106W, strain vam3, hits give low values",1
same,normalized growth,"S. cerevisiae deletion strains, locus YOR136W, strain idh2, hits give low values",0.972
same,normalized growth,"S. cerevisiae deletion strains, locus YOR144C, strain elg1, hits give low values",0.976
same,normalized growth,"S. cerevisiae deletion strains, locus YOR184W, strain ser1, hits give low values",0.697 (active)
same,normalized growth,"S. cerevisiae deletion strains, locus YOR265W, strain rbl2, hits give low values",0.993
same,normalized growth,"S. cerevisiae deletion strains, locus YOR270C, strain vph1, hits give low values",0.987
same,normalized growth,"S. cerevisiae deletion strains, locus YOR290C, strain snf2, hits give low values",0.972
same,normalized growth,"S. cerevisiae deletion strains, locus YOR316C, strain cot1, hits give low values",1
same,normalized growth,"S. cerevisiae deletion strains, locus YPL051W, strain arl3, hits give low values",1.03
same,normalized growth,"S. cerevisiae deletion strains, locus YPL055C, strain LGE1, hits give low values",0.844
same,normalized growth,"S. cerevisiae deletion strains, locus YPL078C, strain atp4, hits give low values",1
same,normalized growth,"S. cerevisiae deletion strains, locus YPL106C, strain sse1, hits give low values",1.05
same,normalized growth,"S. cerevisiae deletion strains, locus YPL240C, strain hsp82, hits give low values",1
same,normalized growth,"S. cerevisiae deletion strains, locus YPR119W, strain clb2, hits give low values",0.983
same,normalized growth,"S. cerevisiae deletion strains, locus YPR141C, strain kar3, hits give low values",1.01
same,normalized growth,"S. cerevisiae deletion strains, locus YPR163C, strain tif3, hits give low values",0.996
same,normalized growth,"S. cerevisiae deletion strains, locus YPR167C, strain met16, hits give low values",0.993
same,normalized growth,"S. cerevisiae deletion strains, strain wtn01, hits give low values",0.915
same,normalized growth,"S. cerevisiae strains, strain wild type, hits give low values",0.982
